According to PubChem BioAssay AID1159580 (chemical genetic matrix, 2015):
Several values for one entry are separate records, joined by “and”; a condition that tells them apart may be missing. Identical values can stand only once. Out of some 5,500 compounds screened, about 2,000 (36%) were called active. Not shown: some 18% with an inconclusive outcome. Rule as the data show it: active = normalized growth mostly below about 0.91 (no sharp cut-off); inconclusive = no clear call, values can overlap the other calls; inactive = mostly above about 0.92. The list shows a part of the results.

Test: chemical genetic growth profiling, strain panel (AID 1159580);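 also: tested at 20 µM; growth read once vehicle control cultures reached saturation at 30 °C; 1 = growth at the plate median or of vehicle wells; lower values mean less growth of the strain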
Details: S. cerevisiae deletion strains, growth OD

Measured: normalized growth

COc1cc2c(cc1OC)[C@@]13CCN4CC5=CCOC6CC(=O)N2C1[C@H]6[C@H]5C[C@H]43 (stereo partly drawn)
inactive: locus YAL013W, strain DEP1, stronger effect = lower value 1.02 | locus YAL021C, strain ccr4, stronger effect = lower value 0.983 | locus YAL026C, strain drs2, stronger effect = lower value 0.998 | locus YAL030W, strain snc1, stronger effect = lower value 1 | locus YBL061C, strain skt5, stronger effect = lower value 0.994 | locus YBR009C, strain hhf1, stronger effect = lower value 0.994 | locus YBR021W, strain FUR4, stronger effect = lower value 0.985 | locus YBR023C, strain chs3, stronger effect = lower value 0.989 | locus YBR171W, strain sec66, stronger effect = lower value 0.99 | locus YBR229C, strain ROT2, stronger effect = lower value 1.01 | locus YBR231C, strain swc5, stronger effect = lower value 0.979 | locus YBR279W, strain paf1, stronger effect = lower value 0.993 | locus YCL011C, strain gbp2, stronger effect = lower value 0.988 | locus YCL016C, strain dcc1, stronger effect = lower value 0.986 | locus YCL029C, strain bik1, stronger effect = lower value 1.01 | locus YCL061C, strain MRC1, stronger effect = lower value 0.988 | locus YCL069W, strain vba3, stronger effect = lower value 0.995 | locus YCR088W, strain abp1, stronger effect = lower value 0.994 | locus YDL005C, strain med2, stronger effect = lower value 0.988 | locus YDL035C, strain GPR1, stronger effect = lower value 1.03 | locus YDL040C, strain nat1, stronger effect = lower value 0.983 | locus YDL074C, strain BRE1, stronger effect = lower value 1.03 | locus YDL101C, strain DUN1, stronger effect = lower value 1.02 | locus YDL185W, strain tfp1, stronger effect = lower value 1 | locus YDL192W, strain arf1, stronger effect = lower value 1.01 | locus YDR001C, strain nth1, stronger effect = lower value 0.997 | locus YDR069C, strain doa4, stronger effect = lower value 1 | locus YDR101C, strain arx1, stronger effect = lower value 0.997 | locus YDR137W, strain rgp1, stronger effect = lower value 1 | locus YDR150W, strain NUM1, stronger effect = lower value 1.02 | locus YDR159W, strain sac3, stronger effect = lower value 0.977 | locus YDR162C, strain NBP2, stronger effect = lower value 1.02 | locus YDR195W, strain ref2 0.927 | locus YDR297W, strain sur2, stronger effect = lower value 0.996 | locus YDR318W, strain mcm21, stronger effect = lower value 1.02 | locus YDR334W, strain swr1, stronger effect = lower value 0.986 | locus YDR335W, strain msn5, stronger effect = lower value 0.996 | locus YDR388W, stronger effect = lower value 0.994 | locus YDR392W, strain spt3, stronger effect = lower value 0.999 | locus YDR502C, strain sam2, stronger effect = lower value 1.03 | locus YEL003W, strain gim4, stronger effect = lower value 0.997 | locus YEL037C, strain rad23, stronger effect = lower value 0.989 | locus YEL061C, strain CIN8 (second series), stronger effect = lower value 0.986 | locus YEL061C, strain CIN8, stronger effect = lower value 1.01 | locus YER015W, strain faa2, stronger effect = lower value 0.989 | locus YER016W, strain bim1, stronger effect = lower value 0.989 | locus YER110C, stronger effect = lower value 0.997 | locus YER111C, strain swi4, stronger effect = lower value 0.971 | locus YER155C, strain BEM2 (second series), stronger effect = lower value 0.993 | locus YER155C, strain BEM2, stronger effect = lower value 1.01 | locus YER167W, strain BCK2, stronger effect = lower value 1 | locus YFR010W, strain ubp6, stronger effect = lower value 0.999 | locus YGL078C, strain dbp3, stronger effect = lower value 1.01 | locus YGL086W, strain mad1, stronger effect = lower value 1 | locus YGL167C, strain pmr1, stronger effect = lower value 0.988 | locus YGL173C, strain kem1, stronger effect = lower value 0.982 | locus YGL227W, strain vid30, stronger effect = lower value 0.984 | locus YGL240W, strain doc1, stronger effect = lower value 0.979 | locus YGL248W, strain PDE1, stronger effect = lower value 1.01 | locus YGL253W, strain hxk2, stronger effect = lower value 0.988 | locus YGR078C, strain PAC10, stronger effect = lower value 1.02 | locus YGR135W, strain pre9, stronger effect = lower value 1.01 | locus YGR229C, strain SMI1, stronger effect = lower value 1.04 | locus YGR252W, strain gcn5, stronger effect = lower value 0.994 | locus YHR013C, strain ard1, stronger effect = lower value 0.964 | locus YHR027C, strain rpn1, stronger effect = lower value 0.987 | locus YHR030C, strain SLT2, stronger effect = lower value 1.02 and 1.01 | locus YHR079C, strain IRE1 (second series), stronger effect = lower value 0.996 | locus YHR079C, strain IRE1, stronger effect = lower value 1.09 | locus YHR094C, strain hxt1, stronger effect = lower value 0.977 | locus YHR129C, strain ARP1, stronger effect = lower value 1.02 | locus YHR142W, strain chs7, stronger effect = lower value 0.99 | locus YHR200W, strain rpn10, stronger effect = lower value 0.99 | locus YIL066C, strain RNR3, stronger effect = lower value 1.02 | locus YIL073C, strain SPO22, stronger effect = lower value 1.02 | locus YIL125W, strain kgd1, stronger effect = lower value 1 | locus YIR030C, strain dcg1, stronger effect = lower value 0.996 | locus YJL092W, strain hpr5, stronger effect = lower value 0.984 | locus YJL095W, strain BCK1 (second series), stronger effect = lower value 0.984 | locus YJL095W, strain BCK1, stronger effect = lower value 1.02 and 0.999 | locus YJL115W, strain asf1, stronger effect = lower value 0.993 | locus YJL129C, strain trk1, stronger effect = lower value 0.99 | locus YJL134W, strain LCB3, stronger effect = lower value 1.01 | locus YJL154C, strain vps35, stronger effect = lower value 0.986 | locus YJL164C, strain tpk1, stronger effect = lower value 1.01 | locus YJL166W, strain qcr8, stronger effect = lower value 0.996 | locus YJL168C, strain set2, stronger effect = lower value 1 | locus YJL187C, strain SWE1 (second series), stronger effect = lower value 1.02 | locus YJL187C, strain SWE1, stronger effect = lower value 0.996 | locus YJR043C, strain POL32, stronger effect = lower value 1.04 | locus YJR066W, strain TOR1, stronger effect = lower value 0.973 | locus YJR075W, strain HOC1, stronger effect = lower value 1.02 | locus YKL009W, strain mrt4, stronger effect = lower value 1.04 | locus YKL068W, stronger effect = lower value 0.995 | locus YKL085W, strain MDH1 (second series), stronger effect = lower value 1 | locus YKL085W, strain MDH1, stronger effect = lower value 1 | locus YKL160W, strain elf1, stronger effect = lower value 0.98 | locus YKR001C, strain vps1, stronger effect = lower value 1.01 | locus YKR026C, strain gcn3, stronger effect = lower value 0.991 | locus YKR091W, strain srl3, stronger effect = lower value 0.994 | locus YLL001W, strain dnm1, stronger effect = lower value 0.989 | locus YLL026W, stronger effect = lower value 0.99 | locus YLL041C, strain sdh2, stronger effect = lower value 0.995 | locus YLR027C, strain aat2, stronger effect = lower value 0.996 | locus YLR039C, strain RIC1, stronger effect = lower value 1.04 | locus YLR058C, strain SHM2, stronger effect = lower value 1.02 | locus YLR102C, strain apc9, stronger effect = lower value 0.997 | locus YLR113W, strain HOG1, stronger effect = lower value 0.991 | locus YLR221C, strain rsa3, stronger effect = lower value 0.997 | locus YLR258W, strain gsy2, stronger effect = lower value 0.99 | locus YLR262C, strain YPT6 (second series), stronger effect = lower value 0.988 | locus YLR262C, strain YPT6, stronger effect = lower value 1.05 | locus YLR268W, strain sec22, stronger effect = lower value 1 | locus YLR320W, strain mms22, stronger effect = lower value 0.982 | locus YLR330W, strain CHS5, stronger effect = lower value 1.01 | locus YLR342W, strain FKS1 (second series), stronger effect = lower value 1.02 | locus YLR342W, strain FKS1, stronger effect = lower value 0.989 | locus YLR357W, strain rsc2, stronger effect = lower value 0.983 | locus YLR370C, strain arc18, stronger effect = lower value 0.991 | locus YLR371W, strain rom2, stronger effect = lower value 0.993 | locus YLR384C, strain iki3, stronger effect = lower value 0.995 | locus YLR418C, strain cdc73, stronger effect = lower value 1.01 | locus YML016C, strain PPZ1, stronger effect = lower value 1.01 | locus YML032C, strain rad52, stronger effect = lower value 1.01 | locus YML120C, strain ndi1, stronger effect = lower value 0.981 | locus YML124C, strain tub3, stronger effect = lower value 1 | locus YMR058W, strain fet3, stronger effect = lower value 0.986 | locus YMR078C, strain ctf18, stronger effect = lower value 1 | locus YMR125W, strain sto1, stronger effect = lower value 0.992 | locus YMR129W, stronger effect = lower value 0.997 | locus YMR205C, strain PFK2, stronger effect = lower value 0.973 | locus YMR223W, strain ubp8, stronger effect = lower value 1 | locus YMR231W, strain pep5, stronger effect = lower value 0.995 | locus YMR307W, strain GAS1, stronger effect = lower value 1.05 | locus YNL067W, strain RPL9B, stronger effect = lower value 1.01 | locus YNL071W, strain lat1, stronger effect = lower value 0.997 | locus YNL128W, strain TEP1, stronger effect = lower value 1.03 | locus YNL153C, strain GIM3, stronger effect = lower value 1.02 | locus YNL183C, strain NPR1, stronger effect = lower value 0.968 | locus YNL209W, strain ssb2, stronger effect = lower value 1 | locus YNL233W, strain BNI4, stronger effect = lower value 1.01 | locus YNL248C, strain rpa49, stronger effect = lower value 0.992 | locus YNL250W, strain rad50, stronger effect = lower value 1 | locus YNL271C, strain bni1, stronger effect = lower value 1.01 | locus YNL298W, strain CLA4, stronger effect = lower value 1.01 | locus YNL307C, strain MCK1, stronger effect = lower value 0.996 | locus YNL322C, strain KRE1 (second series), stronger effect = lower value 0.982 | locus YNL322C, strain KRE1, stronger effect = lower value 1.01 | locus YNR049C, strain mso1, stronger effect = lower value 0.989 | locus YNR052C, strain pop2, stronger effect = lower value 0.995 | locus YOL012C, strain htz1 1.21 | locus YOL147C, strain pex11, stronger effect = lower value 0.993 | locus YOR001W, strain rrp6, stronger effect = lower value 0.994 | locus YOR061W, strain CKA2, stronger effect = lower value 1.01 | locus YOR069W, strain VPS5, stronger effect = lower value 1.02 | locus YOR070C, strain gyp1, stronger effect = lower value 0.998 | locus YOR080W, strain dia2, stronger effect = lower value 0.986 | locus YOR083W, strain WHI5, stronger effect = lower value 0.993 | locus YOR106W, strain vam3, stronger effect = lower value 0.997 | locus YOR136W, strain idh2, stronger effect = lower value 0.991 | locus YOR144C, strain elg1, stronger effect = lower value 0.997 | locus YOR184W, strain ser1, stronger effect = lower value 1.02 | locus YOR231W, strain MKK1, stronger effect = lower value 1 | locus YOR265W, strain rbl2, stronger effect = lower value 0.991 | locus YOR270C, strain vph1, stronger effect = lower value 1 | locus YOR290C, strain snf2, stronger effect = lower value 0.99 | locus YOR316C, strain cot1, stronger effect = lower value 0.995 | locus YPL051W, strain arl3, stronger effect = lower value 0.997 | locus YPL055C, strain LGE1, stronger effect = lower value 1.03 | locus YPL078C, strain atp4, stronger effect = lower value 0.988 | locus YPL106C, strain sse1, stronger effect = lower value 0.971 | locus YPL240C, strain hsp82, stronger effect = lower value 0.988 | locus YPL256C, strain CLN2, stronger effect = lower value 0.979 | locus YPR119W, strain clb2, stronger effect = lower value 1 | locus YPR141C, strain kar3, stronger effect = lower value 0.998 | locus YPR163C, strain tif3, stronger effect = lower value 1.01 | locus YPR167C, strain met16, stronger effect = lower value 1.01 | strain wtn01, stronger effect = lower value 1
